Experimental findings from PubChem BioAssay (NCI) are described below.

Among the test systems are SK-MEL-2 melanoma; EKVX NSCLC; SN12C renal; UO-31 renal; TK-10 renal; ACHN renal; CAKI-1 renal; A498 renal; CCRF-CEM leukemia; MOLT-4 leukemia.
What all share (assay): NCI-60 one-dose screen, 48 h (100 = growth as untreated, 0 = no growth, -100 = all killed)
Holding throughout (conditions): 10 µM unless noted

The structures appear in SMILES notation. Compounds without any hit were thinned out: in the full panel of roughly 83,000, 20% have a hit.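 In brief: 96-well plates, 48 h treatment, single concentration, percent growth endpoint.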 A number with no mark means an inactive call. Calls of active or inactive are those of the source. The calls were made as follows: active = growth percent below 10; inactive = the rest.

For the compound `COc1ccc(/C=N/NC(=O)CCN2c3ccccc3Sc3ccccc32)cc1`, the growth with SK-MEL-2 melanoma was 95.6%; in the experiment on EKVX NSCLC it was 79.7%; in the experiment with SN12C renal it was 88.1%; in the experiment with UO-31 renal, 66.5%; with TK-10 renal, 111%; in the experiment on ACHN renal it was 86.6%. Further, the growth in the experiment with CAKI-1 renal was 41.5%; in the experiment with A498 renal, 55.7%; with CCRF-CEM leukemia it was 82.7%; in the experiment with MOLT-4 leukemia it was 97.8%.

As for `COc1ccc(-c2cn(-c3cc(OC)c(OC)c(OC)c3)c(=O)n2C(C)=O)cc1`, the growth in the experiment on SK-MEL-2 melanoma was 86.3%; in the experiment on EKVX NSCLC it was 91%; in the experiment with SN12C renal it was 91.3%; with UO-31 renal, 84.3%; in the experiment on TK-10 renal it was 98.9%; in the experiment on ACHN renal, 87.1%. Further, the growth is 12.1% in the experiment with CAKI-1 renal, 68.3% with A498 renal, 91.7% with CCRF-CEM leukemia and 75.1% with MOLT-4 leukemia.

On to `CCN1CCN(Cc2cn(CC(=O)Nc3ccc4c(ccn4Cc4ccccc4)c3)nn2)CC1`, for which the growth in the experiment with SK-MEL-2 melanoma is 106%; in the experiment on EKVX NSCLC, 106%; in the experiment on SN12C renal it was 104%; in the experiment on UO-31 renal it was 81.3%; in the experiment with TK-10 renal it was 99.2%; with ACHN renal it was 102%. In addition, the growth in the experiment with CAKI-1 renal is 86.7%; in the experiment with A498 renal, 108%; in the experiment with CCRF-CEM leukemia, 7.79% (active); in the experiment with MOLT-4 leukemia, 101%.

For `COC(=O)/C=C1/SC(=Nc2ccc(C)cc2)N(CCc2c[nH]c3ccc(O)cc23)C1=O`, the growth in the experiment with SK-MEL-2 melanoma was 35.4%; in the experiment on EKVX NSCLC, 49.6%; in the experiment on SN12C renal, 45.4%; in the experiment with UO-31 renal, 46.8%; with TK-10 renal, 94.6%; with ACHN renal, 57.4%. The growth was 69.9% in the experiment with CAKI-1 renal, 67.1% with A498 renal, 1.81% (active) in the experiment on CCRF-CEM leukemia and -8.16% (active) in the experiment on MOLT-4 leukemia.

Regarding `Cc1ccc(Cc2cnc(NC(=O)c3cc(Br)cs3)s2)cc1`, the growth was 26.9% with SK-MEL-2 melanoma; 78.3% in the experiment with EKVX NSCLC; 68.7% in the experiment with SN12C renal; 71.7% in the experiment on UO-31 renal; 78.1% in the experiment with TK-10 renal; 81.9% in the experiment on ACHN renal. In addition, the growth was 53.9% in the experiment with CAKI-1 renal, 55.1% in the experiment with A498 renal, 31.8% in the experiment on CCRF-CEM leukemia and 36.1% in the experiment on MOLT-4 leukemia.

With `O=C1/C(=C/c2cccs2)SC(=S)N1CCCN1CCOCC1`, the growth in the experiment with SK-MEL-2 melanoma is 101%; with EKVX NSCLC, 94.8%; in the experiment with SN12C renal, 83.3%; with UO-31 renal, 82.4%; in the experiment with TK-10 renal, 122%; in the experiment on ACHN renal, 95.3%. Moreover, the growth was 91.5% in the experiment with CAKI-1 renal, 72.2% in the experiment on A498 renal, 87.5% with CCRF-CEM leukemia and 101% with MOLT-4 leukemia.

For the compound `C#CCOc1cccc(Nc2ncnc3c(NC(=O)C=C)cccc23)c1`, the growth is 8.09% (active) with SK-MEL-2 melanoma; 55.7% in the experiment on EKVX NSCLC; 0.801% (active) in the experiment with SN12C renal; 25.8% in the experiment with UO-31 renal; -6.1% (active) with TK-10 renal; 23.8% in the experiment with ACHN renal. Also, the growth in the experiment on CAKI-1 renal is 25.7%; in the experiment with A498 renal it was 32%; in the experiment on CCRF-CEM leukemia, 2.68% (active); with MOLT-4 leukemia, 4.11% (active).

Turning to `CC(C)=CCC[C@](C)(O)[C@H]1CC[C@]2(C)[C@@H]1CC[C@@H]1[C@@]3(C)Cc4nccnc4C(C)(C)[C@@H]3CC[C@]12C`, the growth is 82.7% in the experiment with SK-MEL-2 melanoma; 70.6% with EKVX NSCLC; 72.3% in the experiment on SN12C renal; 79.9% with UO-31 renal; 94.9% in the experiment on TK-10 renal; 85% with ACHN renal. In addition, the growth is 70.2% with CAKI-1 renal, 91.4% in the experiment on A498 renal, 68.4% in the experiment on CCRF-CEM leukemia and 66.7% in the experiment with MOLT-4 leukemia.

For `C=C1C(=O)O[C@H]2[C@H]1CC/C(COC(=O)CSCCSCC(=O)OC/C1=C/CC[C@@]3(C)O[C@H]3[C@H]3OC(=O)C(=C)[C@@H]3CC1)=C\CC[C@@]1(C)O[C@@H]21`, the growth in the experiment on SK-MEL-2 melanoma was 70%; in the experiment on EKVX NSCLC, 11%; in the experiment on SN12C renal, -10.4% (active); in the experiment on UO-31 renal it was 7.85% (active); in the experiment with TK-10 renal, 16.6%; with ACHN renal it was 2.6% (active). In addition, the growth with CAKI-1 renal is 9.17% (active); in the experiment on A498 renal, 88.7%; in the experiment on CCRF-CEM leukemia, -41.5% (active); in the experiment with MOLT-4 leukemia, -22.5% (active).

For `COc1ccc(NC(=O)c2sc3nc(C)c(C(=O)/C=C/c4cccc(OC)c4)cc3c2N)cc1`, the growth in the experiment with SK-MEL-2 melanoma is 42.9%; in the experiment with EKVX NSCLC, 93.5%; in the experiment with SN12C renal, 19.7%; in the experiment with UO-31 renal it was 27.1%; with TK-10 renal, 82.2%; with ACHN renal, 52.3%. Also, the growth is 32.9% with CAKI-1 renal, 14.3% in the experiment on A498 renal, 7.32% (active) in the experiment with CCRF-CEM leukemia and 33.1% with MOLT-4 leukemia.

Take `CCOC(=O)C1=C(NC)OCC1=O`: the growth is 116% with SK-MEL-2 melanoma; 99.3% in the experiment with EKVX NSCLC; 103% with SN12C renal; 88.3% with UO-31 renal; 99.4% in the experiment on TK-10 renal; 110% in the experiment on ACHN renal. Besides, the growth in the experiment with CAKI-1 renal was 100%; in the experiment on A498 renal, 86.1%; in the experiment with CCRF-CEM leukemia, 101%; in the experiment on MOLT-4 leukemia, 97.3%.

For `CCc1ccc(C(=O)/C=C/C23c4ccccc4C(c4ccccc42)C2C(=O)NC(=O)C23)cc1` (stereo not given), the growth with SK-MEL-2 melanoma is 3.45% (active); in the experiment with EKVX NSCLC, 23.2%; with SN12C renal, -7.89% (active); in the experiment with UO-31 renal, 22.1%; in the experiment with TK-10 renal, 18%; in the experiment on ACHN renal, 0.0344% (active). Further, the growth in the experiment with CAKI-1 renal was 27.5%; in the experiment with A498 renal it was 5.29% (active); with CCRF-CEM leukemia it was 0.462% (active); in the experiment on MOLT-4 leukemia, 2.03% (active).

In the case of `CCn1c(=S)sc2c(Nc3ccc(F)cc3)nc(-c3cccnc3)nc21`, the growth in the experiment with SK-MEL-2 melanoma was 63.1%; with EKVX NSCLC, 80.5%; in the experiment with SN12C renal, 84.1%; in the experiment on UO-31 renal, 78.5%; in the experiment on TK-10 renal it was 58.2%; in the experiment on ACHN renal, 40.7%. For the same compound, the growth in the experiment on CAKI-1 renal was 55.1%; with A498 renal, 93.7%; with CCRF-CEM leukemia, 102%; in the experiment with MOLT-4 leukemia, 93.7%.
